Inconclusive results are not listed. Activity calls are given as the source filed them. Calls come from the whole dose curve; as a rule, active = well fitted curve in the direction sought with a large enough effect; inconclusive = small, poorly fitted or top-dose-only effect, or another doubt; inactive = no such curve, though single readings can be large; an effect the other way counts as inactive or inconclusive.
Key:
[1] = NS1 protein of Zika virus - qHTS assay to identify small molecule inhibitors in human HEK 293 cells (AID 1347053); conditions: HEK293 ZIKV MR766 infection, NS1 TR-FRET, 24 h; series mostly up to 46.1 µM; note: nearly all actives have a fitted effect of over 55% in size
In short: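 HEK 293 cells pretreated with compound for 1 h, then infected with ZIKV MR766 (MOI 0.5) for 24 h at 37 C. NS1 detected by TR-FRET with two anti-NS1 antibodies; normalized to uninfected (0%) and infected (100%) wells.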

[2] = qHTS of pediatric cancer cell lines to identify multiple opportunities for drug repurposing: Primary screen for TC32 cells (AID 1347089); conditions: TC32 Ewing sarcoma viability, CellTiter-Glo luminescence, 48 h; series mostly up to 45.8 µM; note: nearly all actives have a fitted effect of over 60% in size
In short: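 Luminescent CellTiter-Glo read-out of metabolically active TC32 cells after 48 h compound exposure. Primary: MIPE 11-point, 0.78 nM–46 µM; NPC 8-point, 0.59 nM–46 µM. Confirmatory: 11-point dilutions.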

[3] = qHTS of pediatric cancer cell lines to identify multiple opportunities for drug repurposing: Primary screen for SJ-GBM2 cells (AID 1347091); conditions: SJ-GBM2 viability, CellTiter-Glo luminescence, 48 h; series mostly up to 46 µM
In short: (§1)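 Eight- or eleven-point concentration series, 48 h treatment at 37 degrees C in growth media; readout CellTiter-Glo luminescence. Potency and efficacy were taken from the concentration-response curves.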

[4] = qHTS of pediatric cancer cell lines to identify multiple opportunities for drug repurposing: Primary screen for A673 cells (AID 1347092); conditions: A673 Ewing sarcoma viability, CellTiter-Glo ATP luminescence, 48 h; series mostly up to 46 µM; note: nearly all actives have a fitted effect of over 45% in size
In short: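 A673 cells (500-1,000 cells/well in growth media) were pre-incubated 5 h at 37 degrees C, then exposed to compounds for 48 h. Viability was read as CellTiter-Glo luminescence; concentration-response curves came directly from the primary screen.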

[5] = qHTS of pediatric cancer cell lines to identify multiple opportunities for drug repurposing: Primary screen for SK-N-MC cells (AID 1347093); conditions: SK-N-MC viability, CellTiter-Glo luminescence, 48 h; series mostly up to 46 µM
In short: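 Metabolically active cells were quantified by ATP-dependent luminescence (CellTiter-Glo, 15 min at room temperature) following 48 h treatment. Cells had been plated at 500-1,000 per well and settled for 5 h beforehand.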

[6] = qHTS of pediatric cancer cell lines to identify multiple opportunities for drug repurposing: Primary screen for BT-37 cells (AID 1347094); conditions: BT-37 viability, CellTiter-Glo luminescence, 48 h; series mostly up to 57.3 µM
In short: (§2)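 Cells plated at 500-1,000/well in growth medium, compounds added after 5 h. MIPE tested at 11 points (from 0.78 nM), NPC at 8 points (from 0.59 nM). CellTiter-Glo luminescence after 48 h; concentration-response curves from primary screen.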

[7] = qHTS of pediatric cancer cell lines to identify multiple opportunities for drug repurposing: Primary screen for NB-EBc1 cells (AID 1347095); conditions: NB-EBc1 neuroblastoma viability, CellTiter-Glo luminescence, 48 h; series mostly up to 46 µM
In short: as §2

[8] = qHTS of pediatric cancer cell lines to identify multiple opportunities for drug repurposing: Primary screen for U-2 OS cells (AID 1347096); conditions: U-2 OS viability, CellTiter-Glo luminescence, 48 h; series mostly up to 46 µM; note: nearly all actives have a fitted effect of over 50% in size
In short: (§3)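 Cells (500-1,000/well) in growth media were settled 5 h at 37 degrees C, then given compounds for 48 h. Viability was read as CellTiter-Glo luminescence. Primary runs used MIPE at 11 points (0.78 nM-46 µM) and NPC at 8 points (0.59 nM-46 µM); follow-ups used 11 points.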

[9] = qHTS of pediatric cancer cell lines to identify multiple opportunities for drug repurposing: Primary screen for Saos-2 cells (AID 1347097); conditions: Saos-2 viability, CellTiter-Glo ATP luminescence, 48 h; series mostly up to 46 µM; note: nearly all actives have a fitted effect of over 40% in size
In short: as §2

[10] = qHTS of pediatric cancer cell lines to identify multiple opportunities for drug repurposing: Primary screen for SK-N-SH cells (AID 1347098); conditions: SK-N-SH viability, CellTiter-Glo luminescence, 48 h; series mostly up to 57 µM;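 note: DMSO served as neutral control and bortezomib at 2.3 µM as positive control; nearly all actives have a fitted effect of over 65% in size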
In short: (§4)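 Cells (500-1,000/well) rested 5 h, then received compounds for 48 h; metabolically active cells were measured by CellTiter-Glo luminescence. Final concentrations spanned up to 46 µM (MIPE, 11-point) or 0.59 nM-46 µM (NPC, 8-point) in primary screens, 11-point in follow-ups.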

[11] = qHTS of pediatric cancer cell lines to identify multiple opportunities for drug repurposing: Primary screen for NB1643 cells (AID 1347099); conditions: NB1643 neuroblastoma viability, CellTiter-Glo luminescence, 48 h; series mostly up to 46 µM; note: nearly all actives have a fitted effect of over 50% in size
In short: as §2

[12] = qHTS of pediatric cancer cell lines to identify multiple opportunities for drug repurposing: Primary screen for LAN-5 cells (AID 1347100); conditions: LAN-5 neuroblastoma viability, CellTiter-Glo luminescence, 48 h; series mostly up to 46 µM
In short: as §3

[13] = qHTS of pediatric cancer cell lines to identify multiple opportunities for drug repurposing: Primary screen for BT-12 cells (AID 1347101); conditions: BT-12 viability, CellTiter-Glo luminescence, 48 h; series mostly up to 57.3 µM; note: nearly all actives have a fitted effect of over 25% in size
In short: as §4

[14] = qHTS of pediatric cancer cell lines to identify multiple opportunities for drug repurposing: Primary screen for Rh18 cells (AID 1347102); conditions: Rh18 rhabdomyosarcoma viability, CellTiter-Glo luminescence, 48 h; series mostly up to 46 µM; note: nearly all actives have a fitted effect of over 65% in size
In short: as §3

[15] = qHTS of pediatric cancer cell lines to identify multiple opportunities for drug repurposing: Primary screen for OHS-50 cells (AID 1347103); conditions: OHS-50 osteosarcoma viability, CellTiter-Glo luminescence, 48 h; series mostly up to 57.3 µM; note: nearly all actives have a fitted effect of over 40% in size
In short: as §4

[16] = qHTS of pediatric cancer cell lines to identify multiple opportunities for drug repurposing: Primary screen for DAOY cells (AID 1347090); conditions: DAOY medulloblastoma viability, CellTiter-Glo luminescence, 48 h; series mostly up to 46 µM; note: nearly all actives have a fitted effect of over 55% in size
In short: as §1

Measured: Potency

CN1CCN(c2cc3c(cc2F)c(=O)c(C(=O)O)cn3-c2ccc(F)cc2)CC1
inactive: [1] | [2] | [3] | [4] | [5] | [6] | [7] | [8] | [9] | [10] | [11] | [12] | [13] | [14] | [15]

CC(C)(C)NC[C@H](O)COc1cccc2c1CCCC2=O
inactive: [1] | [2] | [16] | [4] | [5] | [6] | [7] | [8] | [11] | [12] | [13] | [14] | [15]

O=[N+]([O-])c1cccc(S(=O)(=O)NCCNS(=O)(=O)c2cccc([N+](=O)[O-])c2)c1
inactive: [1] | [2] | [3] | [4] | [5] | [6] | [7] | [8] | [10] | [11] | [12] | [13] | [14]

O=C1C(=O)c2ccccc2C(O)=C1C1CCC(c2ccc(Cl)cc2)CC1 (centres undefined)
inactive: [1] | [2] | [16] | [4] | [5] | [6] | [8] | [10] | [11] | [12] | [13] | [14] | [15]

NCCNC(=O)c1ccc(Cl)cn1
inactive: [1] | [2] | [3] | [4] | [5] | [6] | [7] | [8] | [9] | [10] | [11] | [12] | [13] | [14] | [15]

CC1(C)OC[C@@H]2O[C@@]3(C(=O)O)OC(C)(C)O[C@H]3[C@@H]2O1
inactive: [1] | [2] | [3] | [4] | [5] | [6] | [7] | [8] | [9] | [10] | [11] | [12] | [13] | [14] | [15]

Cc1cccc(C)c1NC(=O)c1ccccc1C(=O)O
inactive: [1] | [2] | [16] | [4] | [5] | [6] | [7] | [8] | [10] | [11] | [12] | [13] | [14] | [15]

CC(=O)NCCCCCC(=O)O
inactive: [1] | [2] | [3] | [4] | [5] | [6] | [7] | [8] | [10] | [11] | [12] | [13] | [14] | [15]

O=C(NC1CCN(CCc2c[nH]c3ccccc23)CC1)c1ccccc1
inactive: [1] | [2] | [3] | [4] | [5] | [6] | [7] | [8] | [9] | [10] | [11] | [12] | [13] | [14]

CCOc1ccccc1OCCN[C@H](C)Cc1ccc(OC)c(S(N)(=O)=O)c1
inactive: [1] | [2] | [3] | [4] | [5] | [6] | [7] | [8] | [10] | [11] | [12] | [13] | [14] | [15]

COc1cc(C(=S)N2CCOCC2)ccc1O
inactive: [1] | [2] | [16] | [4] | [5] | [6] | [7] | [8] | [9] | [11] | [12] | [13] | [14] | [15]

C/C=C/c1ccc(O)c(OC)c1
inactive: [1] | [2] | [3] | [4] | [5] | [6] | [7] | [8] | [9] | [10] | [11] | [12] | [13] | [14] | [15]

OC(C#CCN1CCCC1)(c1ccccc1)c1ccccc1
inactive: [1] | [2] | [3] | [4] | [5] | [6] | [7] | [8] | [9] | [10] | [11] | [12] | [13] | [14]

CC(=O)OCC1=C(C(=O)O)N2C(=O)[C@@H](NC(=O)CSc3ccncc3)[C@H]2SC1
inactive: [1] | [2] | [3] | [4] | [6] | [7] | [8] | [9] | [10] | [11] | [12] | [13] | [14]

N#CCC(=O)NN
inactive: [1] | [2] | [3] | [4] | [5] | [6] | [7] | [8] | [9] | [10] | [11] | [12] | [13] | [14] | [15]

COc1ccc(/C=N/NC(=O)c2ccncc2)cc1OC
inactive: [1] | [2] | [3] | [4] | [5] | [6] | [7] | [8] | [9] | [10] | [11] | [12] | [13] | [14]

O=C(Nc1cccc(C2=NCCN2)c1)Nc1cccc(C2=NCCN2)c1
inactive: [1] | [2] | [3] | [4] | [5] | [6] | [7] | [8] | [9] | [10] | [11] | [12] | [14] | [15]

Source: PubChem BioAssay (NCATS)
